High-throughput results as filed in PubChem BioAssay.
An excerpt weighted towards active compounds, which were near 5.7% of everything screened.
HepG2 viability = counter-screen for TGF-b inhibitors: cytotoxicity in HepG2 cells; HepG2 CAGA-GFP viability, ATP luminescence, 18 h; Potency, µM (top dose mostly 46.1 µM), actives largely listed as cytotoxic; 410,000 tested, 0.76% active
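HepG2 CAGA-GFP cells (1000/well, DMEM with 1% FBS) received compound, then TGF-beta at 500 pg/mL final, and were incubated 18 hours at 37 degrees C. Viability was read by CellTiter-Glo luminescence. Media-only wells were set as complete cell-killing and DMSO as no toxicity.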
IL-1B inflam inh = blocks inflammasome-driven IL-1 beta release; 360,000 tested, 4.7% active; AID 743279; THP-1 LPS/ATP IL-1B secretion, AlphaLISA, 16 h; stronger effect = lower value; activity change, % at 57.5 µM; in the data active = activity change below about -50%; inconclusive = mostly about -30% to -49%
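THP-1 cells pretreated 1 hr with compounds (up to 57.5 uM final), then stimulated with LPS (250 ng/mL final) plus ATP (1.25 mM final); secreted IL-1B measured by AlphaLISA after 16 hr, decreased signal indicating inhibition.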
ATXN2 expr inh = ATXN2 expression inhibition | HEK-293 ATXN2-luciferase reporter, luminescence, 24 h | Potency, µM (highest dose often 57 µM), usual class: inhibitors | 360,000 tested, 0.72% active; also: nearly all actives have a fitted effect of over 55% in size
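ATXN2-luciferase reporter cells (luciferase flanked by upstream and downstream ATXN2 gene portions) were treated 24 h at 37 °C with compounds at up to 57 uM. SteadyGlo luminescence gave expression; GF-AFC fluorescence gave viability.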
TGFb SMAD3 inh = TGF-b pathway inhibition; Potency, µM (series often up to 46.1 µM), most hits filed as inhibitors; 410,000 tested, 1.2% active; HepG2 CAGA-GFP TGF-b/SMAD3 reporter, GFP fluorescence, 18 h; TGF-beta stimulated, 500 pg/mL final; also: nearly all actives have a fitted effect of over 65% in size
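Per well, imaged GFP fluorescence of HEPG2 CAGA-GFP cells gives the signal; cells get compound, then TGF-beta (500 pg/mL final), 18 h at 37 degrees C; %Activity versus -TGF-beta and +DMSO controls.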
S2 tox = viability counter-screen for ATXN expression inhibitors. S2 cells (HEK-293 line with an ATXN2-luciferase reporter) viability, CellTiter-Fluor protease fluorescence, 24 h. Potency, µM (series often up to 56.7 µM), usual class: cytotoxic. 400,000 tested, 0.49% active; also: nearly all actives have a fitted effect of over 40% in size
Hits are given with their value; – = inactive; ? = inconclusive; · = not tested or not shown; [ ] = dose if it differs, or a comment. Unless noted, calls follow the shape of the dose curve; as a rule, active = well fitted curve in the direction sought with a large enough effect; inconclusive = small, poorly fitted or top-dose-only effect, or another doubt; inactive = no such curve, though single readings can be large; an effect the other way counts as inactive or inconclusive.

SMILES | HepG2 viability | IL-1B inflam inh | ATXN2 expr inh | TGFb SMAD3 inh | S2 tox
COc1cc(/C=C/c2ccc3cccc(O)c3n2)cc(Cl)c1OC | – | -93.3 | – | ? | ?
Cc1ccc(S(=O)(=O)CCSc2nc(C)cc(C(F)(F)F)c2C#N)cc1 | – | -101 | – | – | –
CCSc1nsc(NC(=O)Nc2cccc(OC)c2)n1 | – | -97 | – | 22µM | –
O=C(NCC1CCCCC1)c1cccc(-c2ccc(O)cc2)c1 | – | -53 | – | 13µM | –
CCN(CC)CCNC(=O)c1ccc(-c2nc(CN3CCc4ccccc43)c(C)o2)cc1 | – | · | ? | ? | ?
CCc1ccc(-c2nc(CN3CCC(C(=O)NCCc4ccc(OC)c(OC)c4)CC3)c(C)o2)cc1 | – | -54.2 | – | – | ?
COc1ccc([C@H]2CC(=O)C=C(c3ccc(-c4ccccc4)cc3)C2)cc1OC | – | – | – | – | –
C[C@@H]1[C@H](C)CC[C@]2(C(=O)O)CC[C@]3(C)C(=CC[C@@H]4[C@@]5(C)CC[C@H](O)C(C)(C)[C@H]5CC[C@]43C)[C@@H]12 | · | · | 56µM | · | ·
COc1ccc(N2CCN(C(c3ccc(C)cc3)c3nnnn3C(C)(C)C)CC2)cc1 (centres undefined) | – | · | · | – | ·
OC(CNC1CCCC1)COc1ccc(Cl)cc1 (centres undefined) | – | ? | – | – | –
COc1ccccc1Oc1ccc(N/C=C/C(=O)c2ccco2)cc1 | – | -52 | –[11.3 µM] | – | ·
CC(O)CNc1ncnc2nc[nH]c12 (centres undefined) | – | – | – | – | –
COc1ccc(-c2c(-c3ccc(O)cc3O)n[nH]c2C)cc1OC | – | – | – | – | –
COc1ccc(OCC(O)CN2CCC(CN3C(=O)c4cccc5cccc(c45)C3=O)CC2)cc1 (centres undefined) | – | · | ? | ? | ?
COc1ccc(OC)c(-c2cc(Cl)c3c(c2)CC(CNC(=O)[C@@H]2CCCN2C(C)=O)O3)c1 (some centres undefined) | · | · | · | · | –
CCOc1ccc(C(=O)CCN2CCCCCC2)cc1 | 11.2µM | ? | – | ? | –
CCN(CC(=O)NCc1cccs1)C(=O)c1ccc(-c2cccc(C(F)(F)F)c2)o1 | – | -80 | – | – | –
COc1ccc(-c2nc(N)ncc2-c2ccc(OC)c(OC)c2)c(O)c1 | – | -53 | – | – | –
CCOC(=O)C1=C(CNCCc2ccc(Cl)cc2)NC(=O)NC1c1cccc([N+](=O)[O-])c1 (centres undefined) | – | -65.5 | – | ? | –
CCCc1cc(=O)oc2c3c(c4c(c12)OC(C)(C)C=C4)OC(C)C(C)C3O (centres undefined) | 7.94µM | -71.4 | ? | ? | ?
Cc1ccc(CS(=O)(=O)c2ncc(Cl)c(C(=O)Nc3nc4ccc(C)cc4s3)n2)cc1 | – | · | ? | – | ·
COc1ccc(-n2nc3c(c2NC(=O)C(C)Cl)CSC3)cc1 (centres undefined) | – | – | · | – | –
CCCCCCCNC(=O)C1(CC2CC(c3cccc(Br)c3)=NO2)CCNCC1 (centres undefined) | – | -102 | ? | ? | ·
COc1ccc(CNC(=O)CN(c2ccccc2OC)S(=O)(=O)c2ccc(C)cc2)cc1 | – | · | – | ? | ?
COC(=O)c1c(C)nn(-c2ccc(F)cc2)c1-n1cccc1 | – | · | · | · | ·
SMILES | HepG2 viability | IL-1B inflam inh | ATXN2 expr inh | TGFb SMAD3 inh | S2 tox
Brc1cccc[n+]1CCCCCC[n+]1ccccc1Br | – | · | · | – | ·
Cc1cccc(/C=N/Nc2ccc3ccccc3n2)c1 | – | -75 | · | ? | –
CCOc1ccc(N/C(SCc2cccc([N+](=O)[O-])c2)=C(/C#N)C(N)=O)cc1 | – | -73.4 | – | – | –
Cc1cc(N/N=C/c2ccccc2O)nc(-c2ccccc2O)n1 | – | – | – | – | –
Cc1c(C(=O)N/N=C/c2c(O)ccc3ccccc23)nnn1-c1nonc1N | – | – | 1.58µM | – | ?
Cc1cccc(N2CCN(C(=O)Cc3c(C(=O)O)c(C)cn3C)CC2C)c1 (centres undefined) | – | · | – | – | –
Cc1cc2c(cc1S(=O)(=O)Nc1cccc(C#N)c1)OCC(=O)N2 | – | · | · | – | ·
COc1cc(CNCCc2ccc(S(N)(=O)=O)cc2)ccc1OCC(=O)NC(C)(C)C | – | – | – | – | –
CCOc1ccc(C(=O)Nc2ccc3nc(SCC(=O)N4CCOCC4)sc3c2)cc1 | – | · | · | – | ·
COc1cccc(OC)c1OCCCCCCN1CCN(C)CC1 | – | – | · | – | –
CC(C)OC(=O)C1=CN(C(=O)c2ccc(F)c(F)c2)CC(C)(C)c2c1[nH]c1ccccc21 | · | · | – | · | ·
C=CCn1c(=N)n(CC(=O)OC)c2ccccc21 | – | – | – | – | –
COc1ccc2c(c1)C(c1ccccc1)NC(=O)C2 (centres undefined) | 11.2µM | – | – | – | –
Cc1ccc(Cl)cc1N1CCN(C(=O)c2c(C)oc3ncnc(N4CCCCC4)c23)CC1 | – | · | 28µM | ? | ?
Cc1ccc(NC(=O)CN2C(=O)C(c3ccc(C)cc3)=NC23CCCCCC3)cc1 | – | · | · | · | ·
CCCCNC(=O)c1ccc2c(OCC)n(CCCC)nc2c1 | – | – | – | – | –
C=C(C)c1cccc(C(C)(C)NC(=O)Nc2ccc(OC)nc2)c1 | – | -87.3 | – | – | –
CCN1CCN(c2c(S(=O)(=O)c3ccc(C)c(C)c3)cnc3cc(OC)c(OC)cc23)CC1 | – | · | – | – | –
CCOC(=O)N1CCN(Cc2ccc3c(c2)CN(C(=O)c2sc(C)nc2C)CCO3)CC1 | · | · | · | · | –
COc1ccc2nc(NC(=O)c3nc(S(=O)(=O)Cc4ccc(C)cc4)ncc3Cl)sc2c1 | – | · | · | 4.5µM | ·
O=C1C=CC(=O)c2c(O)c(CO)c(CO)c(O)c21 | 10µM | – | ? | 11µM | ?
CCCCCCCNC(=O)C1(CC2CC(c3ccc(Cl)cc3)=NO2)CCNCC1 (centres undefined) | 18µM | -84 | 28µM | ? | ·
CC(=O)Oc1ccc(Cl)cc1/C=C/c1ccc2ccccc2n1 | – | – | – | ? | ?
COc1ccc(-c2cn3nc4c(nc3n2)CCCC4)cc1 | – | – | 16µM | – | ·
O=C(NC1=NCCS1)c1cc(-c2ccc(F)cc2)nc2ccccc12 | – | -73 | – | – | –
